In all, about 4,100 sequences were measured (“RBNS R-value (6-mer enrichment in protein-bound RNA vs input library)”: median about 0.96, highest 2% from about 2.4 on). The list comes from a sample in which the highest values are over-represented; it also holds similar and randomly drawn sequences.
Test system: PyIESI-1 RRM domain (Plasmodium yoelii PY17X_0911200 aa 795-956, GST fusion)
Experiment: RBNS R-value (6-mer enrichment in protein-bound RNA vs input library) (ratio); higher = stronger binding preference; the methods of the paper give 50 / 100 / 500 nM protein instead
Procedure: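 RNA Bind-n-Seq: recombinant GST-tagged IESI-1 RRM domain was incubated at room temperature with a random 40-nt in vitro transcribed RNA library at 250, 500 or 1000 nM protein. Bound RNA was pulled down on glutathione beads and sequenced. R-value is the enrichment of each 6-mer in the bound RNA relative to the input library. Each 6-mer sits inside the random 40-mer context, not as an isolated oligo. Values are replicate 1 only.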

Sequence | RBNS R-value (protein concentration: 250 nM) | RBNS R-value (protein concentration: 500 nM) | RBNS R-value (protein concentration: 1000 nM)
UAUUUA | 0.42 | 0.445 | 0.418
UGCUUU | 1.1 | 1.15 | 1.18
UAUGAG | 0.865 | 0.899 | 0.898
AAUUGA | 2.42 | 2.26 | 2.31
AGAUAC | 1.02 | 1.09 | 1.09
GAUGUC | 2.55 | 2.44 | 2.5
GAUAGU | 1.39 | 1.41 | 1.45
GAUUCA | 2.85 | 2.7 | 2.92
UGUGAU | 3.77 | 3.62 | 3.78
UCCAGU | 0.838 | 0.85 | 0.831
CAUUUC | 0.888 | 0.94 | 1
GAUGUA | 2.51 | 2.41 | 2.52
UACUAC | 0.519 | 0.53 | 0.491
GGAGCG | 1.01 | 1.01 | 0.994
GAAUGU | 0.999 | 1 | 0.972
GGAUAU | 0.856 | 0.872 | 0.845
GAUGCA | 2.66 | 2.5 | 2.68
GAAUCA | 0.819 | 0.828 | 0.81
AAUUAG | 0.641 | 0.657 | 0.639
ACCUCG | 1.08 | 1.06 | 1.06
GGUAGU | 0.858 | 0.895 | 0.812
AUUAAC | 0.87 | 0.859 | 0.881
UAUGCC | 0.797 | 0.84 | 0.861
UCGUGG | 0.808 | 0.811 | 0.782

Sequence | RBNS R-value (protein concentration: 250 nM) | RBNS R-value (protein concentration: 500 nM) | RBNS R-value (protein concentration: 1000 nM)
CAUUAG | 0.57 | 0.593 | 0.579
AAUCCC | 0.954 | 0.955 | 0.949
GAUAGC | 2.53 | 2.39 | 2.48
AGUGAU | 3.53 | 3.36 | 3.56
UUUGAC | 1.48 | 1.47 | 1.5
GAUUAA | 2.47 | 2.37 | 2.56
CAGAUU | 1.53 | 1.52 | 1.61
GAUUAC | 2.72 | 2.65 | 2.82
ACGAAU | 0.896 | 0.896 | 0.865
UUCGAU | 1.93 | 1.95 | 2.08
UGCUGA | 2.04 | 1.98 | 1.99
GUGGCC | 0.987 | 0.981 | 0.976
UCUUCC | 0.978 | 1.01 | 1.03
AUCCCU | 0.892 | 0.921 | 0.934
UAUGUA | 0.585 | 0.616 | 0.581
AAGGCU | 0.979 | 0.991 | 0.95
GGAUCC | 0.932 | 0.922 | 0.909
AGAUGG | 1.49 | 1.46 | 1.49
UAUGAA | 0.826 | 0.838 | 0.811
CUGAAU | 1.09 | 1.11 | 1.07
CGUUUG | 1.1 | 1.09 | 1.08
AUCUGU | 0.889 | 0.916 | 0.89
CCAUUU | 0.871 | 0.913 | 0.936
AGAUGA | 2.69 | 2.61 | 2.72

Sequence | RBNS R-value (protein concentration: 250 nM) | RBNS R-value (protein concentration: 500 nM) | RBNS R-value (protein concentration: 1000 nM)
GGAUAC | 0.904 | 0.919 | 0.891
AUAUAA | 0.522 | 0.55 | 0.539
CAAGGC | 0.956 | 0.935 | 0.949
CCUAGC | 0.86 | 0.888 | 0.886
GUGAUC | 1.68 | 1.71 | 1.81
GAUGGU | 1.92 | 1.85 | 1.9
GAUGCG | 2.54 | 2.45 | 2.52
GGAUUU | 1.08 | 1.1 | 1.06
UUUGUU | 0.893 | 0.907 | 0.907
AGCUCC | 0.982 | 0.991 | 1
UCGAUA | 1.17 | 1.23 | 1.29
AUGAGA | 1.6 | 1.58 | 1.57
AGAUCA | 0.82 | 0.812 | 0.814
AUUUGA | 2.85 | 2.67 | 2.75
CAAGGA | 1 | 0.973 | 0.963
UUCUGC | 1.19 | 1.21 | 1.22
UCCCAU | 0.805 | 0.831 | 0.834
UACGGA | 0.876 | 0.89 | 0.885
CAUGUG | 1.02 | 1.04 | 1.03
AAUUUC | 1.1 | 1.11 | 1.15
GUGAUU | 4.55 | 4.24 | 4.44
UAUGCA | 0.689 | 0.714 | 0.705
GUGAUG | 5.06 | 4.7 | 4.68
UCACCA | 0.862 | 0.849 | 0.9

Sequence | RBNS R-value (protein concentration: 250 nM) | RBNS R-value (protein concentration: 500 nM) | RBNS R-value (protein concentration: 1000 nM)
ACGAUC | 0.998 | 1 | 1.05
GCUACG | 0.896 | 0.915 | 0.905
UCAGAC | 0.883 | 0.894 | 0.893
GAUGAG | 3.25 | 3.07 | 3.06
GGUGAU | 2.66 | 2.69 | 2.75
GUGAGA | 1.03 | 1.06 | 0.984
AUACCA | 0.709 | 0.723 | 0.733
UGGAUU | 1.02 | 1.04 | 1.01
CAGCGU | 0.779 | 0.809 | 0.78
GAUGUG | 3.46 | 3.14 | 3.14
UCCGUG | 1.12 | 1.15 | 1.16
UGAUAC | 3.65 | 3.59 | 3.96
UUACGC | 0.784 | 0.803 | 0.805
CGAACC | 1.09 | 1.06 | 1.06
AAUGCU | 0.903 | 0.932 | 0.944
ACCGCG | 1.03 | 1.03 | 1.04
UUUUGC | 1.25 | 1.28 | 1.3
UGAUGG | 5.96 | 5.24 | 5.21
GACAUG | 1.52 | 1.48 | 1.5
GAUGCC | 2.7 | 2.6 | 2.86
AGGAUA | 0.874 | 0.876 | 0.848
GAUACC | 1.83 | 1.85 | 1.99
GGAUUG | 1.22 | 1.22 | 1.15
CUAUUU | 0.653 | 0.681 | 0.664

Sequence | RBNS R-value (protein concentration: 250 nM) | RBNS R-value (protein concentration: 500 nM) | RBNS R-value (protein concentration: 1000 nM)
AGAUUC | 1.47 | 1.49 | 1.58
GGAUGC | 1.08 | 1.04 | 1.08
AACUUC | 0.893 | 0.92 | 0.901
GACCAG | 1.1 | 1.11 | 1.09
CAAUCG | 0.873 | 0.879 | 0.886
UGAUUG | 5.45 | 4.95 | 4.94
GAUGCU | 2.48 | 2.42 | 2.51
UUAUGC | 0.736 | 0.778 | 0.779
GAUUGG | 2.35 | 2.26 | 2.17
AGCCUG | 1.33 | 1.33 | 1.36
UUCUUU | 0.927 | 0.977 | 1
CAUUUA | 0.421 | 0.449 | 0.427
UCGAUC | 1.05 | 1.07 | 1.11
GGGAUG | 1.3 | 1.28 | 1.27
AUAAAA | 0.85 | 0.843 | 0.844
GUAUGU | 0.702 | 0.701 | 0.677
GGUGAG | 0.98 | 0.993 | 0.943
AGCUGA | 1.72 | 1.68 | 1.68
GCUACU | 0.838 | 0.861 | 0.829
AGAUGC | 1.47 | 1.52 | 1.65
AGAUAA | 0.936 | 1 | 1.02
GUGGAG | 0.967 | 0.977 | 0.96
UGGGUA | 0.987 | 1.02 | 0.989
UAUUAC | 0.487 | 0.514 | 0.489
